Where a name gives a salt, the structure may show the parent alone. ± gives the standard deviation of the averaged measurements.
Tests used:
[1] = test system: Saccharomyces cerevisiae BY4741 SeMeCo community; assay: mean cell size (pixel area) (pixels); higher = larger cells; conditions: 10 µM; 24 h; SM minimal medium
How it was run: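 Mean cell pixel area per well was determined by automated confocal microscopy with Harmony analysis of paraformaldehyde-fixed cells. The cells, a Saccharomyces cerevisiae BY4741 community of four plasmids that each complement one auxotrophy and carry a fluorescent marker, were incubated for 24 h with drug at a final 10 µM in SM medium in 384-well plates. Numbers are averaged over 3 replicates. Same SeMeCo high-content imaging drug screen: Selleck FDA-approved drugs at 10 µM, 24 h in SM medium, 384-well plates, 3 replicates.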

[2] = test system: Saccharomyces cerevisiae BY4741 SeMeCo community; assay: z-score of prototroph abundance vs DMSO median; higher = larger share of this subpopulation than in DMSO controls; conditions: 10 µM; 24 h; SM minimal medium; subpopulation (auxotrophy): Prototroph
How it was run: (§1)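 Automated confocal microscopy of paraformaldehyde-fixed cells was used to follow a Saccharomyces cerevisiae BY4741 community carrying four plasmids, each restoring one auxotrophy and encoding a distinct fluorescent protein. The community was pre-grown overnight to OD600 1.0, diluted to 0.3, and added at 70 µl to 384-well plates acoustically predosed with library drugs (10 µM final) for 24 h of growth in minimal SM medium. Single-auxotroph fluorescent strains set thresholds and autofluorescence correction, and each subpopulation's abundance was scored as a z-score against the vehicle-well median.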

[3] = test system: Saccharomyces cerevisiae BY4741 SeMeCo community; assay: z-score of subpopulation abundance vs DMSO median, subpopulation auxotrophic for U; higher = larger share of this subpopulation than in DMSO controls; conditions: 10 µM; 24 h; SM minimal medium; subpopulation (auxotrophy): U
How it was run: as §1

[4] = test system: Saccharomyces cerevisiae BY4741 SeMeCo community; assay: z-score of subpopulation abundance vs DMSO median, subpopulation auxotrophic for H; higher = larger share of this subpopulation than in DMSO controls; conditions: 10 µM; 24 h; SM minimal medium; subpopulation (auxotrophy): H
How it was run: as §1

[5] = test system: Saccharomyces cerevisiae BY4741 SeMeCo community; assay: z-score of subpopulation abundance vs DMSO median, subpopulation auxotrophic for LU; higher = larger share of this subpopulation than in DMSO controls; conditions: 10 µM; 24 h; SM minimal medium; subpopulation (auxotrophy): LU
How it was run: as §1

[6] = test system: Saccharomyces cerevisiae BY4741 SeMeCo community; assay: z-score of subpopulation abundance vs DMSO median, subpopulation auxotrophic for LM; higher = larger share of this subpopulation than in DMSO controls; conditions: 10 µM; 24 h; SM minimal medium; subpopulation (auxotrophy): LM
How it was run: as §1

[7] = test system: Saccharomyces cerevisiae BY4741 SeMeCo community; assay: z-score of subpopulation abundance vs DMSO median, subpopulation auxotrophic for HM; higher = larger share of this subpopulation than in DMSO controls; conditions: 10 µM; 24 h; SM minimal medium; subpopulation (auxotrophy): HM
How it was run: as §1

[8] = test system: Saccharomyces cerevisiae BY4741 SeMeCo community; assay: z-score of subpopulation abundance vs DMSO median, subpopulation auxotrophic for HU; higher = larger share of this subpopulation than in DMSO controls; conditions: 10 µM; 24 h; SM minimal medium; subpopulation (auxotrophy): HU
How it was run: as §1

[9] = test system: Saccharomyces cerevisiae BY4741 SeMeCo community; assay: z-score of subpopulation abundance vs DMSO median, subpopulation auxotrophic for HL; higher = larger share of this subpopulation than in DMSO controls; conditions: 10 µM; 24 h; SM minimal medium; subpopulation (auxotrophy): HL
How it was run: as §1

[10] = test system: Saccharomyces cerevisiae BY4741 SeMeCo community; assay: z-score of subpopulation abundance vs DMSO median, subpopulation auxotrophic for HLU; higher = larger share of this subpopulation than in DMSO controls; conditions: 10 µM; 24 h; SM minimal medium; subpopulation (auxotrophy): HLU
How it was run: as §1

[11] = test system: Saccharomyces cerevisiae BY4741 SeMeCo community; assay: z-score of subpopulation abundance vs DMSO median, subpopulation auxotrophic for HUM; higher = larger share of this subpopulation than in DMSO controls; conditions: 10 µM; 24 h; SM minimal medium; subpopulation (auxotrophy): HUM
How it was run: as §1

[12] = test system: Saccharomyces cerevisiae BY4741 SeMeCo community; assay: z-score of subpopulation abundance vs DMSO median, subpopulation auxotrophic for LUM; higher = larger share of this subpopulation than in DMSO controls; conditions: 10 µM; 24 h; SM minimal medium; subpopulation (auxotrophy): LUM
How it was run: as §1

[13] = test system: Saccharomyces cerevisiae BY4741 SeMeCo community; assay: z-score of subpopulation abundance vs DMSO median, subpopulation auxotrophic for HLUM; higher = larger share of this subpopulation than in DMSO controls; conditions: 10 µM; 24 h; SM minimal medium; subpopulation (auxotrophy): HLUM
How it was run: as §1

[14] = test system: Saccharomyces cerevisiae BY4741 SeMeCo community; assay: z-score of subpopulation abundance vs DMSO median, subpopulation auxotrophic for L; higher = larger share of this subpopulation than in DMSO controls; conditions: 10 µM; 24 h; SM minimal medium; subpopulation (auxotrophy): L
How it was run: as §1

[15] = test system: Saccharomyces cerevisiae BY4741 SeMeCo community; assay: z-score of subpopulation abundance vs DMSO median, subpopulation auxotrophic for HLM; higher = larger share of this subpopulation than in DMSO controls; conditions: 10 µM; 24 h; SM minimal medium; subpopulation (auxotrophy): HLM
How it was run: as §1

[16] = test system: Saccharomyces cerevisiae BY4741 SeMeCo community; assay: z-score of subpopulation abundance vs DMSO median, subpopulation auxotrophic for UM; higher = larger share of this subpopulation than in DMSO controls; conditions: 10 µM; 24 h; SM minimal medium; subpopulation (auxotrophy): UM
How it was run: as §1

SMILES | mean cell size [1] | z-score of prototroph abundance [2] | z-score of subpopulation abundance [3] | z-score of subpopulation abundance [4] | z-score of subpopulation abundance [5] | z-score of subpopulation abundance [6] | z-score of subpopulation abundance [7] | z-score of subpopulation abundance [8] | z-score of subpopulation abundance [9] | z-score of subpopulation abundance [10] | z-score of subpopulation abundance [11] | z-score of subpopulation abundance [12] | z-score of subpopulation abundance [13] | z-score of subpopulation abundance [14] | z-score of subpopulation abundance [15] | z-score of subpopulation abundance [16]
OC(CCCN1CCCCC1)(c1ccccc1)c1ccccc1 [Diphenidol HCl] | 12.4 ± 0.41 | -0.42 | 0.63 | -0.38 | 0.23 | -0.56 | 0.03 | 0.48 | -0.42 | -0.05 | 0.78 | -0.35 | -0.39 |  |  | 
N[C@H]1CONC1=O [L-Cycloserine] | 11.54 ± 0.047 | -1.74 | -0.91 | 5.08 |  | 1.19 | 3.92 | 1.14 | 3.71 | 4.59 | 1.54 | 1.18 | 5.78 | 2.81 | 5.24 | 
CCCCCCCCCC(=O)NC1C(Oc2c3cc4cc2Oc2ccc(cc2Cl)C(OC2OC(CO)C(O)C(O)C2NC(C)=O)C2NC(=O)C(NC(=O)C4NC(=O)C4NC(=O)C(Cc5ccc(c(Cl)c5)O3)NC(=O)C(N)c3ccc(O)c(c3)Oc3cc(O)cc4c3)c3ccc(O)c(c3)-c3c(OC4OC(CO)C(O)C(O)C4O)cc(O)cc3C(C(=O)O)NC2=O)OC(CO)C(O)C1O (stereo unspecified) [Teicoplanin] |  |  | -0.01 |  | 0.07 | 0.75 | 1.4 | 0.39 | 1.01 | -0.15 | 1.19 | 0.85 | -0.79 |  | -0.07 | 
CC[C@H](C)C(=O)O[C@H]1C[C@H](O)C=C2C=C[C@H](C)[C@H](CC[C@@H](O)C[C@@H](O)CC(=O)O)[C@H]21 [Pravastatin sodium] | 12.3 ± 0.26 |  | -0.09 | 0.31 | 1.81 | 1.93 | 0.12 | 0.26 | 0.84 | -0.65 |  | 0.57 | 2.71 | 2.2 | 0.62 | 0.47
CC[C@H]1OC(=O)[C@H](C)[C@@H](O[C@H]2C[C@@](C)(OC)[C@@H](O)[C@H](C)O2)[C@H](C)[C@@H](O[C@@H]2O[C@H](C)C[C@H](N(C)C)[C@H]2O)[C@](C)(O)C[C@@H](C)/C(=N\OCOCCOC)[C@H](C)[C@@H](O)[C@]1(C)O [Roxithromycin] | 12.4 ± 0.26 | -0.63 |  | 0.59 | -0.28 | 0.13 | 0.24 | 0.46 | 0.42 | 0 |  | 0.55 |  |  | -0.45 | 0.31
COC(=O)C1=C(C#N)NC(C)=C(C(=O)OC(C)C)C1c1cccc([N+](=O)[O-])c1 (stereo unspecified) [Nilvadipine] |  |  | -1.16 | 1.45 | -1.37 | -0.12 |  | -1.66 | -0.05 | -0.56 | -0.21 | -0.7 | 0.19 | -0.93 | 2.28 | -0.73
O=C(Cn1cnnn1)N[C@@H]1C(=O)N2C(C(=O)O)=C(CSc3nncs3)CS[C@H]12 [Ceftezole sodium] |  | -0.69 | 1.07 | -0.94 | 0.2 | 0.18 | -0.19 | 0.45 | 0 | 0.11 | -0.02 | 0.36 | 0.82 |  | 0.32 | 0.35

Reference: the supplement of paper PMC8975748
